Measured values: PubChem BioAssay (EPA / NIEHS)
Several values for one entry are separate records, joined by “and”; a condition that tells them apart may be missing. Equal entries are not always repeated. Inconclusive results are not listed. Activity calls are given as the source filed them. How the source made its calls, unless noted: active means hit-call score of the fitted dose curve at least 0.9, where 1 is the maximum; inactive means score below 0.9.

experiment: CCTE_Mundy_HCI_Cortical_Synap_Neur_Matur_SynapseCount: CCTE's Synaptogenesis and Neurite Maturation Assay in rat cortical cells for Synapse Count, Mundy Lab (AID 2284218)
In short: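 High-content imaging of synaptophysin puncta per MAP2-positive neuron (Hoechst nuclei) in rat cortical cells exposed DIV 7–12 after glial arrest with AraC at DIV 5; decrease relative to DMSO scored.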

SMILES | outcome | AC50
CN1CCC[C@H]1c1cccnc1 | inactive | 
CC#C[C@]1(O)CC[C@H]2[C@@H]3CCC4=CC(=O)CCC4=C3[C@@H](c3ccc(N(C)C)cc3)C[C@@]21C |  | 13.3 µM (active) and 25.1 µM (active)
CC1=C(/C=C/C(C)=C/C=C/C(C)=C/C(=O)O)C(C)(C)CCC1 | inactive | 

experiment: CCTE_Mundy_HCI_Cortical_Synap_Neur_Matur_CellBodySpotCount: CCTE's Synaptogenesis and Neurite Maturation Assay in rat cortical cells for Cell Body Spot Count, Mundy Lab (AID 2284223)
In short: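 High-content imaging counts synaptophysin puncta on neuronal cell bodies per neuron after MAP2/synaptophysin immunostaining. Rat primary cortical cells, glia arrested with AraC at DIV 5, were exposed DIV 7–12; signal decrease measured against DMSO.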

SMILES | outcome | AC50
CN1CCC[C@H]1c1cccnc1 | inactive | 
CC#C[C@]1(O)CC[C@H]2[C@@H]3CCC4=CC(=O)CCC4=C3[C@@H](c3ccc(N(C)C)cc3)C[C@@]21C |  | 16.7 µM (active) and 24.8 µM (active)
CC1=C(/C=C/C(C)=C/C=C/C(C)=C/C(=O)O)C(C)(C)CCC1 | inactive | 

experiment: CCTE_Mundy_HCI_hNP1_Pro_ResponderAvgInten: CCTE's Proliferation Assay in human neuroprogenitor cells, Mundy Lab (AID 2284224; active means hit-call score of the fitted dose curve at least 0.9, where 1 is the maximum;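 further: human neural progenitor cells hNP1 derived from WA09 embryonic stem cells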)
In short: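 Proliferation was scored as BrdU labelling intensity in human neural progenitors derived from WA09 embryonic cells, measured 26.25 hours after chemical dosing. Activity was fitted relative to DMSO.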

SMILES | outcome | AC50
OCCC(F)(F)C(F)(F)C(F)(F)C(F)(F)C(F)(F)C(F)(F)C(F)(F)C(F)(F)F | inactive | 
C=C(C)C(=O)OCCC(F)(F)C(F)(F)C(F)(F)C(F)(F)C(F)(F)C(F)(F)F | inactive | 
CC#C[C@]1(O)CC[C@H]2[C@@H]3CCC4=CC(=O)CCC4=C3[C@@H](c3ccc(N(C)C)cc3)C[C@@]21C |  | 18 µM (active) and 23.2 µM (active)
